Compound activity deposited in PubChem by National Center for Advancing Translational Sciences (NCATS).
An excerpt weighted towards active compounds, which were near 7.5% of everything screened.
Gal4-VP16 FLuc: counter-screen for ROR gamma inhibitors: Gal4-VP16 reporter; Drosophila S2 Gal4-VP16 UAS-luciferase, luminescence, 20 h; Potency, µM (titrated, usually from 53.6 µM), inactives show at the highest dose activity, negative = inhibition, actives largely listed as inhibitors; hit rate 3.5% among 310,000; AID 2546;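 also: Gal4-VP16 expression switched on by copper sulfate through the metallothionein promoter; potency is read from the fitted curve at half-maximal effect; nearly all actives have a fitted effect of over 50% in size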
TSHR antag: human thyrotropin receptor antagonism; TSHR-expressing cells, TSH-stimulated cAMP HTRF, 2 h; active compounds read low; activity change, negative = inhibition, % at 11.5 µM; AID 504810; hit rate 0.2% among 330,000;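 active = activity change below a set negative limit, meaning inhibition stronger than a set level, cut at about -70% in these data; inconclusive = activity change between two set negative limits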
Target sequence (P16473 whole entry, looked up): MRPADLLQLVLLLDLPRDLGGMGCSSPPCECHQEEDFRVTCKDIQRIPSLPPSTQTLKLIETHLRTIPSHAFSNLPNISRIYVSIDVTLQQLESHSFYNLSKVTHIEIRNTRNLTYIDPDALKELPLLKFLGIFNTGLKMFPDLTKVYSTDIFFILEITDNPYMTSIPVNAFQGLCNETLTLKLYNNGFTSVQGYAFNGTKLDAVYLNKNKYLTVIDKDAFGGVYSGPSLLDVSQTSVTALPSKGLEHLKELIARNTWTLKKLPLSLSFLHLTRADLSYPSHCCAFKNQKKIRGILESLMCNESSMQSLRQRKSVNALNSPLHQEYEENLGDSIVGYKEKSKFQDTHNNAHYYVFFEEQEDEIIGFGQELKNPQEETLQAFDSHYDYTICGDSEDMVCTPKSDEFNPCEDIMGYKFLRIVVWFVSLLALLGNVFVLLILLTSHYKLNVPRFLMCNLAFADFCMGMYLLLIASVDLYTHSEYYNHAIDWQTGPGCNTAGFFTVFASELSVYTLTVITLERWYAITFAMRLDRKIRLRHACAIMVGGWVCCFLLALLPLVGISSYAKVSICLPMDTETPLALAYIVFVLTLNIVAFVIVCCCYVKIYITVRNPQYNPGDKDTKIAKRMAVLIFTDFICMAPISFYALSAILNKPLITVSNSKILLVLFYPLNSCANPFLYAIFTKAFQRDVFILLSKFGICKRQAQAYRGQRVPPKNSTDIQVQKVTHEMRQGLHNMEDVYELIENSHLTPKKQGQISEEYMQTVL
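Cell-based HTRF cAMP assay; TSHR cells + compound, TSH EC80 (4nM final), 2 h, 37 deg C. Lysis with anti-cAMP cryptate and cAMP-d2, 30 min RT, read 665/620 nm.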
RORg inh: inhibitors of mouse ROR gamma transcriptional activity; P51450; Drosophila S2 Gal4-RORgamma UAS-luciferase reporter, 20 h; Potency, µM (highest dose often 53.6 µM), for the others: at the top dose activity change, negative = inhibition, hits mostly inhibitors; hit rate 5.4% among 310,000; AID 2551; also: potency is read from the fitted curve at half-maximal effect; nearly all actives have a fitted effect of over 60% in size
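ROR gamma transcriptional activity was tracked as Gal4-UAS luciferase output in stably transfected Drosophila Schneider cells, with compound added 1 hr before 700 uM copper sulfate induction and a 20 hr ambient-temperature incubation.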
B2AR arrestin: beta2AR (human) beta-arrestin recruitment activity; hit rate 0.02% among 330,000; beta-arrestin recruitment to beta2AR, cell-based reporter; Potency, µM (top dose mostly 46.1 µM), without a hit: at the highest dose activation, usual class: activators; P07550; AID 492947;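 also: potency is read from the fitted curve at half-maximal effect; 0% = DMSO controls and full agonism = EC100 isoproterenol or metaproterenol; nearly all actives have a fitted effect of over 65% in size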
ELG1 repair inh: ELG1-dependent DNA repair inhibition; Potency, µM (series often up to 46.1 µM), for inactives: at the top dose activity change, negative = inhibition, hits mostly inhibitors; hit rate 2.3% among 330,000; HEK293T ELG1-luciferase reporter, luminescence, 16 h; DNA damage induced by 5-fluorouridine; also: potency is read from the fitted curve at half-maximal effect; nearly all actives have a fitted effect of over 55% in size
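Luminescence from the luciferase reporter, measured 30 min after ONE-Glo reagent at room temperature, was the read-out. Beforehand, 2,000 cells per well were exposed for 16 hr at 37 °C to 5-fluorouridine together with compound or vehicle.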
* = called active by the depositor; u = inconclusive; x = not tested or not shown; [ ] = another dose, or the depositor's remark. Unless noted, calls follow the shape of the dose curve; as a rule, active = well fitted curve in the direction sought with a large enough effect; inconclusive = small, poorly fitted or top-dose-only effect, or another doubt; inactive = no such curve, though single readings can be large; an effect the other way counts as inactive or inconclusive. Unless noted, % is scaled to controls: 0 for no effect and ±100 for the full control effect.

SMILES	Gal4-VP16 FLuc	TSHR antag	RORg inh	B2AR arrestin	ELG1 repair inh
CCOC(=O)C1=C(C)C(c2ccc(OC)cc2)NC(=S)N1 (centres undefined)	-4%	-8	u	0%	-2%
O=C(O)CCCCCN1C(=O)/C(=C/c2ccncc2)SC1=S	10µM*	-3	11µM*	u	-13%
O=C(Cc1ccccc1)Nc1cccc(N2C(=O)C=CC2=O)c1	5µM*	-71*	3.5µM*	0%	-20%
COc1ccccc1C(N)=S	u	9	16µM*	0%	0%
CC1=NN(C(=O)c2cc(C)nn2C)C(O)(C(F)(F)F)C1 (centres undefined)	u	2	11µM*	2%	3%
CC(C)CO/N=C1/C[C@@H](O)[C@@H](O)[C@@H]2[C@@H]3C(=O)N(C(C)(C)C)C(=O)[C@H]3CC[C@@H]12	-6%[10 µM]	x	-1%[10 µM]	x	x
Fc1ccc(CNC(=S)Nc2ccc(Cl)cc2)cc1	16µM*	-21	7.1µM*	0%	11%
COc1ccc(C(=O)Nc2nc3ccccc3s2)cc1	u	-5	5µM*	0%	u
Cc1cccc(NC(=O)CCCn2c(=S)[nH]c3ccccc3c2=O)c1	4%[10 µM]	-6	11µM*	0%	-15%
CC(=O)c1c(COC(=O)c2cccc(C)c2)nc2ccccc2[n+]1[O-]	-29%	-8	15%	1%	-9%
COc1cc([N+](=O)[O-])cc(/C=N/NC(=O)c2cc(C)nc3ccccc23)c1O	13µM*	-16	5.6µM*	-1%	0%
COc1ccc(N2CCN(C(=O)CSc3nnc(-c4cc5ccccc5cc4O)n3C)CC2)cc1	u	1	u	-1%	11µM*
O=C(NC(=S)NCc1ccc(Cl)cc1)c1ccco1	x	-8	x	0%	u
C=CCN(c1ccccc1)S(=O)(=O)c1cccc2cccnc12	-1%	-1	-27%	0%	u
S=c1[nH]nc(COc2ccccc2)n1/N=C/c1ccco1	-3%	-14	7.9µM*	0%	-6%
CC(=O)c1cccc(OCC(=O)NC2CCCCCC2)c1	x	-8	x	0%	u
S=C(Nc1cccnc1)N1CCc2ccccc21	6%	-4	-10%	0%	0%
Nc1ccccc1S(=O)(=O)NCCCCc1ccccc1	-6%	9	-7%	0%	2%
CN(c1cccc(NC(=O)CN(c2cccc(F)c2)S(C)(=O)=O)c1)S(C)(=O)=O	-6%	1	5%	0%	-22%
Cc1cc(=O)n2nc(N3CCC(C(=O)NCc4cccc(Br)c4)CC3)sc2n1	-3%	29	25%	0%	0%
S=C(NCCCc1ccccc1)NC1CCCCC1	7.1µM*	2	4.5µM*	0%	u
Cn1cccc1C(=O)NCCc1ccccc1	13µM*	6	10µM*	0%	u
CCOc1cccc2sc(N(CCCN(C)C)C(=O)c3ccc(S(=O)(=O)N(CC)Cc4ccccc4)cc3)nc12	22µM*	-3	u	0%	6%
Cc1ccc(NC2CC(=O)N(CCc3ccccc3)C2=O)cc1 (centres undefined)	-11%	-14	4µM*	0%	-6%
CCCCOc1ncnc2c1[nH]c1ccc(OCC)cc12	5%	6	2%	0%	-11%
SMILES	Gal4-VP16 FLuc	TSHR antag	RORg inh	B2AR arrestin	ELG1 repair inh
Cc1ccc(Sc2c(C=O)c3ccccc3n2C)cc1	u	-9	32%	0%	5.8µM*
CCOC(=O)C1CCCN(S(=O)(=O)c2cc(OCC(=O)NC3CCCCC3)c(C)cc2Cl)C1 (centres undefined)	-6%	-34	-38%	0%	21µM*
COCCn1c(SCC(=O)N2CCc3ccccc3C2)nc2cc(Cl)ccc2c1=O	1%	-4	39%	3%	23µM*
Oc1ccc(-c2cn3cc(C(F)(F)F)ccc3n2)cc1	8.9µM*	3	2.2µM*	0%	u
COc1ccc(Cc2nc3ccc(C(=O)NCC4COCCO4)cc3o2)cc1OC (centres undefined)	-14%	11	21%	0%	-18%
C=CC[C@@](C(C)=O)(C(=O)OC)C(NC(=O)OC)c1ccccc1 (some centres undefined)	-11%	x	-23%	x	x
Nc1ncnc2c1ncn2[C@@H]1O[C@H](CNCC#Cc2ccccc2)[C@@H](O)[C@H]1O	x	9	x	0%	u
COc1ccc2c(c1)O[C@H](c1ccc3c(c1)OCO3)[C@@H](OC(=O)NS(=O)(=O)c1ccc(F)cc1)C2=O	7%	x	0%	x	x
Cc1ccc(C)c(N2CCN(S(=O)(=O)c3ccc4c(c3)CC(C)N4C(=O)C3CC3)CC2)c1 (centres undefined)	-13%	-77*	5%	0%	u
COc1ccc(C2/C=C\CN(C(=O)c3ccccc3)C(Cc3ccccc3)C(=O)N2Cc2ccc(F)cc2)cc1 (centres undefined)	-10%	x	u	x	x
Cc1ccc(C(=O)NC(=S)Nc2ccc3c(c2)OCCO3)c(C)c1	u	-14	4.5µM*	1%	u
COc1ccccc1-c1nnc(SCC(=O)Nc2ccc3[nH]c(=O)[nH]c3c2)n1N	x	-4	x	0%	23%
COc1ccc(-c2cc(-c3ccc(OC)c(OC)c3)n[nH]2)c(O)c1	u	2	4µM*	-1%	u
O=C(N/N=C/c1ccc(Br)s1)c1ccc([N+](=O)[O-])cc1	0.63µM*	2	0.45µM*	0%	5.8µM*
COc1ccc(C(=O)NCC(=O)OCC(=O)NCCC2=CCCCC2)cc1	6%	12	-15%	0%	9%
CCn1c(-c2csc3c2CCC(C)C3)n[nH]c1=S (centres undefined)	2.8µM*	-21	2µM*	0%	5%
O=C(Nc1cccnc1)c1ccc(-c2ccccc2)cc1	2%	-3	22%	0%	u
c1cncc(-c2nc(N3CCCCCC3)c3ccccc3n2)c1	u	18	11µM*	0%	u
O=C(c1ccc(F)cc1)N1CCC(C(=O)N2CCN(S(=O)(=O)c3cccc([N+](=O)[O-])c3)CC2)CC1	x	-3	x	-1%	-2%
Cc1ccc(S(=O)(=O)c2cc3c(=O)n4ccccc4nc3n(C3CCCCC3)c2=N)cc1	-11%	9	2%	0%	-1%
COCCNC(=S)N1CCN(C/C=C/c2ccccc2)CC1	-8%	0	u	-1%	4%
CC(=O)/C(=N/Nc1ccccc1)Sc1nnc(CCc2ccccc2)n1-c1ccccc1	-3%	32	-9%	-1%	-27%
COc1ccc2c(c1)C(c1cccs1)=NNC(c1ccncc1)=N2	6%	-1	10%	-1%	u
NC(=O)c1nsc(C(=O)N(Cc2ccco2)C(C(=O)NCc2ccc(F)cc2)c2ccc(O)cc2)c1N (centres undefined)	7%	-15	13%	-1%	12µM*
